# Laboratory results reported in PubChem BioAssay AID1986 (Sanford-Burnham Center for Chemical Genomics, 2009).
# Where “and” joins values, the source holds several entries; their conditions need not be identical. Equal values may be shown once. Hit rate of the full screen: of about 290,000 compounds, about 890 (0.31%) were called active. Cut-off read from the data, not from the text of the source: active = inhibition mostly above about 52% (no sharp cut-off); inactive = mostly below about 76%. For the sample, actives were picked, then their nearest neighbours and some compounds at random. Some compounds were tested as several samples or in several runs, with calls that do not always agree.
# Assay: inhibitors of HIV fusion peptide binding, primary screen, biochemical, uHTS, fluorescence dequenching (AID 1986)
# Details: cell-free peptide binding, 30 min, stronger effect = higher value
# [1] = measured here: repeat confirmation average inhibition, at 18.6 µM
Structure (SMILES),inhibition (at 20 µM),inhibition [1]
Cc1ccc(NS(=O)(=O)c2cc(C(=O)N3CCN(C)CC3)ccc2C)cc1,-0.2% (inactive),–
Cc1ccc(-n2nc3c(c2NC(=O)c2ccc4c(c2)OCO4)CS(=O)C3)cc1 (stereo unspecified),-0.3% (inactive),–
COc1cc(/C=C2\SC(=Nc3ccc(F)cc3)N(c3ccc(F)cc3)C2=O)ccc1OCC(=O)O,35.3% (inactive),–
Cc1ccc(N=Cc2sc(O)c3ccccc23)cc1,101% (active),104%
CCSC1=N/C(=C\C=C2/Oc3ccccc3N2CC)C(=O)S1,109% (active),63%
COc1ccc(C(C)=O)cc1CSc1nc2cc(C(=O)O)ccc2c(=O)n1Cc1ccccc1,62.4% (active),–
Cc1c2cc(O)c(=O)cc-2oc2cc(O)c(O)cc12,150% (inactive) and 61.1% (active),–
C#CCOCCOCCOCCNc1nc(N2CCN(C(=O)[C@H]([C@@H](C)CC)n3cc([C@@H](N)CC(C)C)nn3)CC2)nc(N2CCN(C(=O)[C@H](CCCCN)n3cc([C@@H](N)CO)nn3)CC2)n1,-1.1% (inactive),–
Cc1cc(C)c(/C=N/n2c(C)cc(C)c(C#N)c2=O)c(C)c1,-2.5% (inactive),–
CCOC(=O)N1CCC(N2C(=O)c3ccccc3C2Nc2cc(C)cc(C)c2)CC1 (stereo unspecified),-0.9% (inactive),–
COc1cc(/C=N/NC(=O)c2cccc(S(=O)(=O)N3CCCCC3)c2)cc(Br)c1O,1.7% (inactive),–
COc1cccc(-n2c(C)cc(/C=C3/C(=N)N4C(=NC3=O)SN=C4S(C)(=O)=O)c2C)c1,148% (inactive),–
CC(C)N1CC=C2C(C#N)=C(N)C(C#N)(C#N)[C@H](c3ccoc3)[C@H]2C1,123% (active),–
N#Cc1c(N)oc(-c2ccco2)c1-c1ccco1,2.6% (inactive),–
COc1ccc([N+](=O)[O-])cc1/C=N/NC(=O)/C(=C\c1cccs1)NC(=O)c1ccccc1,-1.3% (inactive),–
O=C(OCCN1C(=O)c2cccc3c(N4CCOCC4)ccc(c23)C1=O)c1ccccc1Cl,151% (inactive),–
O=C(NCC1(c2ccccc2)CCCC1)c1cccc(Br)c1,-2.2% (inactive),–
CCN1CCc2c(sc(NC(=S)NC(=O)c3ccccc3)c2C#N)C1,26.3% (inactive),–
Cc1ccc(CNc2ccc3c(c2)OCO3)c(C)c1,52.3% (active),–
CN(C)S(=O)(=O)c1cccc(C(=O)OCC(=O)NCc2ccc3c(c2)OCO3)c1,0.4% (inactive),–
Brc1ccc(/C=C/C=N/Nc2nc3ccccc3s2)cc1,-4.3% (inactive),–
COc1cccc(-c2c(C(=O)N/N=C/c3cccnc3)nnn2-c2nonc2N)c1,-0.9% (inactive),–
COc1ccc(C(=O)NNC(=O)Cc2ccc(Cl)cc2)cc1,0.6% (inactive),–
N#C/C(=C\c1ccc(-c2ccccc2C(=O)O)o1)c1nc2ccccc2[nH]1,29.4% (inactive),–

Structure (SMILES),inhibition (at 20 µM),inhibition [1]
CC1CCCN(S(=O)(=O)c2ccc([N+](=O)[O-])cc2)C1 (stereo unspecified),1.5% (inactive),–
COC(=O)c1sc2ncn(N)c(=O)c2c1C,-0.5% (inactive),–
NCCCNc1ccc([N+](=O)[O-])cc1C(F)(F)F,0.6% (inactive),–
Cn1c(=O)oc2cc(S(=O)(=O)NCc3ccc(F)cc3)ccc21,8.5% (inactive),–
O=C(CCl)Nc1nc(-c2ccco2)c(-c2ccco2)s1,64.5% (active),–
COc1ccc(NC(=O)/C(C#N)=C\c2ccc(N3CCOCC3)o2)cc1,149% (inactive),–
Cc1nnsc1-c1nc2ccccc2[nH]1,-1.6% (inactive),–
Cc1ccc(/C(N)=N/OC(=O)c2cccc(Cn3cc(C(F)(F)F)ccc3=O)c2)cc1,-0.3% (inactive),–
CCCCCCn1ccc(=N)cc1,-2% (inactive),–
Cc1ccc(S(=O)(=O)N/N=C\c2cn(CC(N)=O)c3ccccc23)cc1,0.7% (inactive),–
O=C(N/N=C/c1cccc([N+](=O)[O-])c1O)C(O)(c1ccccc1)c1ccccc1,11% (inactive),–
CCNC(=O)COc1ccc(OCc2ccccc2)cc1,2% (inactive),–
CN(C)c1cccc(NC(=O)c2cccc3ccccc23)c1,-1.2% (inactive),–
Cc1ccc(NC(=O)c2ccc3nsnc3c2)c(Cl)c1,1.6% (inactive),–
O=C1C(=Cc2ccco2)C(=O)c2ccccc21,33.3% (inactive),–
CCC1(C)Cc2c(sc(NC(=S)NC(=O)c3ccccc3)c2C#N)CO1 (stereo unspecified),-2.1% (inactive),–
CCOc1ccc(-c2nn(-c3ccccc3)cc2/C=C2\SC(=S)N(Cc3ccco3)C2=O)cc1,17.3% (inactive),–
COc1cccc(OC)c1C(=O)NC(=O)Nc1c(F)c(F)c(F)c(F)c1F,0.3% (inactive),–
COc1cc(/C=C2/C(=N)N3C(=NC2=O)SN=C3S(=O)(=O)C(C)C)ccc1OC(=O)c1ccco1,37.9% (inactive),–
COc1cc(-c2cc(=O)c3ccccc3o2)ccc1O,-1.9% (inactive),–
COc1ccc(NC(=O)c2ccsc2NC(C)=O)cc1,-0.1% (inactive),–
O=C(Nc1ccc(Cl)cc1)Nc1ccc2c(c1)OCO2,-0.2% (inactive),–
Cn1cc(/C=C2\SC(=S)N(NC(=O)c3ccccc3Cl)C2=O)c2ccccc21,66.4% (active),117%
COc1ccc(OC)c(-c2c3cc(O)c(=O)cc-3oc3cc(O)c(O)cc23)c1,122% (active),–
